Data as given in PubChem BioAssay AID1159580 (chemical genetic matrix, 2015).
Among all 5,500 compounds or so, about 2,000 (36%) were called active. Roughly 18% stayed inconclusive and do not appear here. No stated cut-off is given here; in the data, active means normalized growth mostly below about 0.91 (no sharp cut-off); inconclusive means no clear call, values can overlap the other calls; inactive means mostly above about 0.92. Some of the results follow.

Experiment: chemical genetic growth profiling, strain panel (AID 1159580);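 further: tested at 20 µM; growth read once vehicle control cultures reached saturation at 30 °C; 1 = growth at the plate median or of vehicle wells; lower values mean less growth of the strain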
Conditions: S. cerevisiae deletion strains, growth OD

Measured: normalized growth

COc1cc([C@@H]2c3cc4c(c(O)c3C[C@H]3COC(=O)[C@@H]32)OCO4)cc(OC)c1OC
inactive: locus YAL013W, strain DEP1, active compounds read low 0.986 | locus YAL021C, strain ccr4, active compounds read low 0.995 | locus YAL026C, strain drs2, active compounds read low 0.992 | locus YAL030W, strain snc1, active compounds read low 0.986 | locus YBL061C, strain skt5, active compounds read low 0.994 | locus YBR009C, strain hhf1, active compounds read low 0.993 | locus YBR021W, strain FUR4, active compounds read low 1 | locus YBR023C, strain chs3, active compounds read low 0.999 | locus YBR171W, strain sec66, active compounds read low 0.971 | locus YBR229C, strain ROT2, active compounds read low 0.985 | locus YBR231C, strain swc5, active compounds read low 0.977 | locus YBR279W, strain paf1, active compounds read low 0.994 | locus YCL011C, strain gbp2, active compounds read low 0.996 | locus YCL016C, strain dcc1, active compounds read low 1 | locus YCL029C, strain bik1, active compounds read low 0.978 | locus YCL069W, strain vba3, active compounds read low 1 | locus YCR088W, strain abp1, active compounds read low 0.984 | locus YDL005C, strain med2, active compounds read low 0.979 | locus YDL035C, strain GPR1, active compounds read low 0.981 | locus YDL040C, strain nat1, active compounds read low 0.994 | locus YDL074C, strain BRE1, active compounds read low 1.05 | locus YDL101C, strain DUN1, active compounds read low 0.985 | locus YDL134C, strain PPH21, active compounds read low 0.997 | locus YDL185W, strain tfp1, active compounds read low 0.959 | locus YDL192W, strain arf1, active compounds read low 0.972 | locus YDR001C, strain nth1, active compounds read low 0.988 | locus YDR069C, strain doa4, active compounds read low 0.981 | locus YDR101C, strain arx1, active compounds read low 0.995 | locus YDR137W, strain rgp1, active compounds read low 0.993 | locus YDR150W, strain NUM1, active compounds read low 0.973 | locus YDR159W, strain sac3, active compounds read low 0.967 | locus YDR162C, strain NBP2, active compounds read low 0.998 | locus YDR195W, strain ref2 0.93 | locus YDR297W, strain sur2, active compounds read low 0.976 | locus YDR318W, strain mcm21, active compounds read low 0.986 | locus YDR334W, strain swr1, active compounds read low 0.987 | locus YDR335W, strain msn5, active compounds read low 1 | locus YDR388W, active compounds read low 0.991 | locus YDR392W, strain spt3, active compounds read low 0.924 | locus YDR502C, strain sam2, active compounds read low 0.983 | locus YEL003W, strain gim4, active compounds read low 0.983 | locus YEL037C, strain rad23, active compounds read low 0.993 | locus YEL061C, strain CIN8 (second series), active compounds read low 1 | locus YEL061C, strain CIN8, active compounds read low 0.99 | locus YER015W, strain faa2, active compounds read low 1 | locus YER016W, strain bim1, active compounds read low 0.979 | locus YER110C, active compounds read low 0.971 | locus YER111C, strain swi4, active compounds read low 0.989 | locus YER155C, strain BEM2 (second series), active compounds read low 0.96 | locus YER155C, strain BEM2, active compounds read low 0.994 | locus YER167W, strain BCK2, active compounds read low 0.976 | locus YFR010W, strain ubp6, active compounds read low 0.995 | locus YGL078C, strain dbp3, active compounds read low 0.986 | locus YGL086W, strain mad1, active compounds read low 0.982 | locus YGL167C, strain pmr1, active compounds read low 0.991 | locus YGL173C, strain kem1, active compounds read low 0.98 | locus YGL227W, strain vid30, active compounds read low 0.983 | locus YGL240W, strain doc1, active compounds read low 0.961 | locus YGL248W, strain PDE1, active compounds read low 0.988 | locus YGL253W, strain hxk2, active compounds read low 0.994 | locus YGR078C, strain PAC10, active compounds read low 1.03 | locus YGR135W, strain pre9, active compounds read low 1.02 | locus YGR229C, strain SMI1, active compounds read low 1.05 | locus YGR252W, strain gcn5, active compounds read low 1.04 | locus YHR013C, strain ard1, active compounds read low 1 | locus YHR027C, strain rpn1, active compounds read low 0.976 | locus YHR030C, strain SLT2, active compounds read low 0.979 | locus YHR079C, strain IRE1 (second series), active compounds read low 0.983 | locus YHR094C, strain hxt1, active compounds read low 0.974 | locus YHR129C, strain ARP1, active compounds read low 0.993 | locus YHR142W, strain chs7, active compounds read low 1.02 | locus YHR200W, strain rpn10, active compounds read low 0.975 | locus YIL066C, strain RNR3, active compounds read low 0.983 | locus YIL073C, strain SPO22, active compounds read low 0.923 | locus YIL125W, strain kgd1, active compounds read low 0.986 | locus YIR030C, strain dcg1, active compounds read low 0.982 | locus YJL092W, strain hpr5, active compounds read low 0.999 | locus YJL095W, strain BCK1 (second series), active compounds read low 0.987 | locus YJL095W, strain BCK1, active compounds read low 1.05 | locus YJL115W, strain asf1, active compounds read low 0.987 | locus YJL129C, strain trk1, active compounds read low 0.962 | locus YJL134W, strain LCB3, active compounds read low 0.982 | locus YJL154C, strain vps35, active compounds read low 0.987 | locus YJL164C, strain tpk1, active compounds read low 1 | locus YJL166W, strain qcr8, active compounds read low 0.995 | locus YJL168C, strain set2, active compounds read low 0.985 | locus YJL187C, strain SWE1 (second series), active compounds read low 1.01 | locus YJL187C, strain SWE1, active compounds read low 0.983
